# Columns and labels:
# Test in all cases: DAPPL (digital affinity profiling via proximity ligation, sequencing); 10 mM Tris-HCl pH 7.5, 50 mM NaCl, 1 mM DTT, 4% glycerol, room temperature, 30 min; GST-TFs on glutathione beads, 16-mer random dsDNA library, 0.1% formaldehyde crosslink after washing; high values mean tight binding
# [1] = biological target: T1, FEV (Homo sapiens, UniProt Q99581 1-238); settings: protein: recombinant; tags: N-terminal GST; dsDNA, one strand shown
# T1 sequence: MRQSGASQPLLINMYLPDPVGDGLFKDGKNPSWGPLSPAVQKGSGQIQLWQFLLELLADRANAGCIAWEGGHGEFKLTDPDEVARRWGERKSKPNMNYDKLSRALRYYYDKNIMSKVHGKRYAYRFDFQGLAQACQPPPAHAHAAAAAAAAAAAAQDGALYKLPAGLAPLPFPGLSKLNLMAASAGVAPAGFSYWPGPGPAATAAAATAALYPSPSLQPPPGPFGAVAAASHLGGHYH
# Outline: (§1)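 Sequencing on an Illumina NextSeq500 followed washing, crosslinking with 0.1% formaldehyde, proximity ligation (BsaI/T4 ligase, 1 h, 37 °C) and PCR amplification of pools that had been incubated for 30 min at room temperature with 200 nmole of a random double-stranded 16-mer DNA library in Tris/NaCl/DTT/glycerol buffer. Each pool held DNA-barcoded human transcription factors, expressed in yeast as GST fusions and captured on glutathione beads, plus a tag-only sample. Binding signal is a hexamer's read frequency for a factor divided by its frequency in the tag-only sample.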
# [2] = biological target: ETV5 (Homo sapiens, UniProt P41161 1-510); settings: protein: recombinant; tags: N-terminal GST; dsDNA, one strand shown
# Sequence of ETV5 (P41161 whole entry): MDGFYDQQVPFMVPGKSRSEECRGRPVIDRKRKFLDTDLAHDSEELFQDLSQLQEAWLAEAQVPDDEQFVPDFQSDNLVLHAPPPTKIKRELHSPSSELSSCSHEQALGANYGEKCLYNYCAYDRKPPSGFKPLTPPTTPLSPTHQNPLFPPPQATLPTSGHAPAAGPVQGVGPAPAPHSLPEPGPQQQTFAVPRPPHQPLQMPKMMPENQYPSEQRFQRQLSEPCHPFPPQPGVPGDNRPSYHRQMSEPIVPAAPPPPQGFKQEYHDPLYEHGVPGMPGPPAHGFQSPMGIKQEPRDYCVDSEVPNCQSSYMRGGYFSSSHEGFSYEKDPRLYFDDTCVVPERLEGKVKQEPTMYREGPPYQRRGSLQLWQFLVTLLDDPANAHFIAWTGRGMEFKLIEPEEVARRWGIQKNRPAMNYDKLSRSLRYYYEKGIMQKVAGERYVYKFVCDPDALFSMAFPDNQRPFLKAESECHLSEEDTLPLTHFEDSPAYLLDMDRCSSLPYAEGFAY
# Outline: as §1
# [3] = biological target: HSF1 (Homo sapiens, UniProt Q00613 1-529); settings: protein: recombinant; tags: N-terminal GST; chain copies: 3; dsDNA, one strand shown
# Sequence of HSF1 (Q00613 whole entry): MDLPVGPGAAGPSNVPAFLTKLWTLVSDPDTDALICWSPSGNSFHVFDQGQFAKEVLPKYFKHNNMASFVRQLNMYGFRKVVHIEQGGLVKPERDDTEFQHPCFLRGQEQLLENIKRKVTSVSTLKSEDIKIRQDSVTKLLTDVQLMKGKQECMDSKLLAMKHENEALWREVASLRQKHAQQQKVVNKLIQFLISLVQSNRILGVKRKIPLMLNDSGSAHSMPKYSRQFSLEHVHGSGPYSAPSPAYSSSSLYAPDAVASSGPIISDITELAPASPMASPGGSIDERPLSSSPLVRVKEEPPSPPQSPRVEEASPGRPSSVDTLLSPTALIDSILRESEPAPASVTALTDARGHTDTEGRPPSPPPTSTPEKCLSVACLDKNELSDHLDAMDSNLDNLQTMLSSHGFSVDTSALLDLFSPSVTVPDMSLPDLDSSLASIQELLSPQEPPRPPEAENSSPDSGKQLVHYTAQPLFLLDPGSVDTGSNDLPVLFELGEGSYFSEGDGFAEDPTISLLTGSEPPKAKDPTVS
# Outline: as §1
# [4] = biological target: T2, SPIC (Homo sapiens, UniProt Q8N5J4 1-248); settings: protein: recombinant; tags: N-terminal GST; dsDNA, one strand shown
# T2 sequence: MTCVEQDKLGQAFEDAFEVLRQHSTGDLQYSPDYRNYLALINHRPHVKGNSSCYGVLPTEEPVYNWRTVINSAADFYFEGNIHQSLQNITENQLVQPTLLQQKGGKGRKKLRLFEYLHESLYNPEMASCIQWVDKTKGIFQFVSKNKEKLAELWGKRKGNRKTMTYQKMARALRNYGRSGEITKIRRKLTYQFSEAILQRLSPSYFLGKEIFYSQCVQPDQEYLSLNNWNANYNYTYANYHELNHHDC
# Outline: as §1
# [5] = biological target: ELF4 (Homo sapiens, UniProt Q99607 1-663); settings: protein: recombinant; tags: N-terminal GST; dsDNA, one strand shown
# Sequence of ELF4 (Q99607 whole entry): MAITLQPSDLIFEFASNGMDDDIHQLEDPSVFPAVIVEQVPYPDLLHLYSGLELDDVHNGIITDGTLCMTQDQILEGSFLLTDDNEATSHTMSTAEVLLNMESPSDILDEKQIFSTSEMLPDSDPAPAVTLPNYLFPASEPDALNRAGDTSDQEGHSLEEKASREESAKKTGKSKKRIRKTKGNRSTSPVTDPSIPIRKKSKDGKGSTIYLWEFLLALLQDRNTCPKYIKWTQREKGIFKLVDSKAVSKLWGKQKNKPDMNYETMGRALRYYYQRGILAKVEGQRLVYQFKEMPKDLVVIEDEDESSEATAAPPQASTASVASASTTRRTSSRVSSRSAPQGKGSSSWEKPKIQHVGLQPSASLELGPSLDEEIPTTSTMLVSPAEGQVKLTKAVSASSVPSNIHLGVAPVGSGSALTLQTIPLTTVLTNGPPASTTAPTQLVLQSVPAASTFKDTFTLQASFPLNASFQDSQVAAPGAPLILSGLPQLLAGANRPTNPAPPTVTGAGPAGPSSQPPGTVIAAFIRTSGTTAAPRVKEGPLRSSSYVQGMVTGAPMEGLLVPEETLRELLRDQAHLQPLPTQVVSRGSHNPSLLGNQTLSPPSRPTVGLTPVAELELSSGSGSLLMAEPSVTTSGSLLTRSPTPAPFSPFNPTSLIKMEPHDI
# Outline: as §1
# [6] = biological target: T3, ELK4 (Homo sapiens, UniProt P28324-2 1-405); settings: protein: recombinant; tags: N-terminal GST; dsDNA, one strand shown
# T3 sequence: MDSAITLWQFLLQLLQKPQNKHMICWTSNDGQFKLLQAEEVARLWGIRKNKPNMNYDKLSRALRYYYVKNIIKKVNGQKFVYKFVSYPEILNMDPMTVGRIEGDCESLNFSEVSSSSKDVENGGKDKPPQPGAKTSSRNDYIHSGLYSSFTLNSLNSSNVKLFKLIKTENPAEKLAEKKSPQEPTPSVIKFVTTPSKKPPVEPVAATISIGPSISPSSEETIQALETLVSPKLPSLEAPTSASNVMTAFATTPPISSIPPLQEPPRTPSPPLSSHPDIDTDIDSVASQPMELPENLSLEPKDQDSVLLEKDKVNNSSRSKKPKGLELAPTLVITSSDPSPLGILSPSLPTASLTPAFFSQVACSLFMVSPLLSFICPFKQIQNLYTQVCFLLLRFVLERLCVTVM
# Outline: as §1
# [7] = biological target: T4, ETV2 (Homo sapiens, UniProt O00321 1-342); settings: protein: recombinant; tags: N-terminal GST; dsDNA, one strand shown
# T4 sequence: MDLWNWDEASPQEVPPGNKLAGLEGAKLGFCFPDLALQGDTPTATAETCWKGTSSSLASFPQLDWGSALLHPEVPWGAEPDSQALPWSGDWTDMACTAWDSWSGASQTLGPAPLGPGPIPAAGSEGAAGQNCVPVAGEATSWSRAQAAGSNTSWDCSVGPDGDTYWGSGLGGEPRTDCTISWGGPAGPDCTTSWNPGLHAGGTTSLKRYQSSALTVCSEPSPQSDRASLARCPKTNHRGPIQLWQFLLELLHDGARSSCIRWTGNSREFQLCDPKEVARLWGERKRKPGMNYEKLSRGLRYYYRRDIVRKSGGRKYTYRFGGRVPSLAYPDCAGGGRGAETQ
# Outline: as §1
# [8] = biological target: T5, ELF3 (Homo sapiens, UniProt P78545 1-371); settings: protein: recombinant; tags: N-terminal GST; dsDNA, one strand shown
# T5 sequence: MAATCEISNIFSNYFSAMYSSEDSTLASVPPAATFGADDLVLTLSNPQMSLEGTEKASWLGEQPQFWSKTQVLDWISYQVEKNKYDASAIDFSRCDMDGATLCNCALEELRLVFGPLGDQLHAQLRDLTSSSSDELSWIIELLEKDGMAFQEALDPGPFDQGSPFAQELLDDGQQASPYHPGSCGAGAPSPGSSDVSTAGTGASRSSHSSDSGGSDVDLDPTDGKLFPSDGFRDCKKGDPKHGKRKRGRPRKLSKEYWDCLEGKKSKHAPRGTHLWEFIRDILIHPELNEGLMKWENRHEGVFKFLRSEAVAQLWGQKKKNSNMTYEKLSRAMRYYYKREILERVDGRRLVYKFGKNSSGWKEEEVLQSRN
# Outline: as §1
# [9] = biological target: CRX (Homo sapiens, UniProt O43186 1-299); settings: protein: recombinant; tags: N-terminal GST; dsDNA, one strand shown
# Sequence of CRX (O43186 whole entry): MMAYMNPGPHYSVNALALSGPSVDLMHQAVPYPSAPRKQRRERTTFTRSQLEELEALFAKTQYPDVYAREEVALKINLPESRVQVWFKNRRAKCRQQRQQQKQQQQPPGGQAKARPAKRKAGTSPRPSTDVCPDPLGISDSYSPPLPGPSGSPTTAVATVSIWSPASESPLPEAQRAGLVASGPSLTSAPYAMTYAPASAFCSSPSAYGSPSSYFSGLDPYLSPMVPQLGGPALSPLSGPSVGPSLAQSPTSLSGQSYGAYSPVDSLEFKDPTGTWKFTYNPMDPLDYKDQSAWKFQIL
# Outline: as §1
# [10] = biological target: ETV1 (Homo sapiens, UniProt P50549 1-477); settings: protein: recombinant; tags: N-terminal GST; dsDNA, one strand shown
# Sequence of ETV1 (P50549 whole entry): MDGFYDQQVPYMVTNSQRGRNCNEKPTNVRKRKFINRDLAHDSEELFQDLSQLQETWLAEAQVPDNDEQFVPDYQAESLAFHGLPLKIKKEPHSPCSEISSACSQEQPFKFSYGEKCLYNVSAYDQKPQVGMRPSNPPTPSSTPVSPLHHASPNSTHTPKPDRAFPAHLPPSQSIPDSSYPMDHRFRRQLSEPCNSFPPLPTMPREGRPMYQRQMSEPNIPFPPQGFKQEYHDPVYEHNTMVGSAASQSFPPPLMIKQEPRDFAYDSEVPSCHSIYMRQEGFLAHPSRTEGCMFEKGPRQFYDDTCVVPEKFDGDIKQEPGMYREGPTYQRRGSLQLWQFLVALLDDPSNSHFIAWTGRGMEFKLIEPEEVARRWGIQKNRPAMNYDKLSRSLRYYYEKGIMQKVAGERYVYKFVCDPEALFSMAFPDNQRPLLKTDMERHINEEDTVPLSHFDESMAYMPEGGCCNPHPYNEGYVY
# Outline: as §1
# [11] = biological target: T6, ERF (Homo sapiens, UniProt P50548 1-548); settings: protein: recombinant; tags: N-terminal GST; dsDNA, one strand shown
# T6 sequence: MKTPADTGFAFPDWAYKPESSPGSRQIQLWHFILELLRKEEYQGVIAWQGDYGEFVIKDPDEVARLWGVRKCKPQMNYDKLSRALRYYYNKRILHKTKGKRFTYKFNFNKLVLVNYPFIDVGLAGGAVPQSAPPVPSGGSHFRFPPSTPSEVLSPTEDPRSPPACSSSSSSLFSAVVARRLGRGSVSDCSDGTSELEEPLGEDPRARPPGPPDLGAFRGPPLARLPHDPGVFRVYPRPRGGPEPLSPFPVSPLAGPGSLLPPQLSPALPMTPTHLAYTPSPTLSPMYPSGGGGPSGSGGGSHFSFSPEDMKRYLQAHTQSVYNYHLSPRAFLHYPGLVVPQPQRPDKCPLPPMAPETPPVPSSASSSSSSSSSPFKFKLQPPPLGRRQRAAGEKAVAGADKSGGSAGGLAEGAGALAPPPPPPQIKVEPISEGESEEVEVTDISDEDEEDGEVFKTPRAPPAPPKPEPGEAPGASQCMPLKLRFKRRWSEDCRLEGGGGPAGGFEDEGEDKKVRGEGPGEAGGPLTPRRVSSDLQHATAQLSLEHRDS
# Outline: as §1
# [12] = biological target: T7, ETV3L (Homo sapiens, UniProt Q6ZN32 1-361); settings: protein: recombinant; tags: N-terminal GST; dsDNA, one strand shown
# T7 sequence: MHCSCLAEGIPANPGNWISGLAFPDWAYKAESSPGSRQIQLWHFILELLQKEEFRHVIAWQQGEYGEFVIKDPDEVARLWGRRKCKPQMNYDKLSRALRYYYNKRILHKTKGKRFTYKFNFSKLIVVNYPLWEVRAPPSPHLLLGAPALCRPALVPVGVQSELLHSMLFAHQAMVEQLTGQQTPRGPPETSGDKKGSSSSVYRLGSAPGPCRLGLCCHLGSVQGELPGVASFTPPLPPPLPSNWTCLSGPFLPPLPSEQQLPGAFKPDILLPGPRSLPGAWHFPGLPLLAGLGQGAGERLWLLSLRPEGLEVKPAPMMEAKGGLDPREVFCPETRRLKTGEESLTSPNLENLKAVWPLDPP
# Outline: as §1
# [13] = biological target: T8, ETS2 (Homo sapiens, UniProt P15036 1-469); settings: protein: recombinant; tags: N-terminal GST; dsDNA, one strand shown
# T8 sequence: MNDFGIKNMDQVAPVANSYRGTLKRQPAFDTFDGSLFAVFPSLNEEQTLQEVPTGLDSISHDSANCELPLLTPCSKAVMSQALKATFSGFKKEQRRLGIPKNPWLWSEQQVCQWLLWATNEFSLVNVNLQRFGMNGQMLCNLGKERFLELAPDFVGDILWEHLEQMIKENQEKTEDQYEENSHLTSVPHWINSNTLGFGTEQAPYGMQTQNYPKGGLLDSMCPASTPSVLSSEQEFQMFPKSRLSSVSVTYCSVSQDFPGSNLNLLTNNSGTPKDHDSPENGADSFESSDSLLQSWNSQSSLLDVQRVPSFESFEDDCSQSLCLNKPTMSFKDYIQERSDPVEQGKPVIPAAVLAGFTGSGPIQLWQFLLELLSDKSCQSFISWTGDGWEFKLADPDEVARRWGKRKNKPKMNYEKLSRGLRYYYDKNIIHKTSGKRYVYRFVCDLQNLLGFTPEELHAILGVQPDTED
# Outline: as §1
# [14] = biological target: T9, SPDEF (Homo sapiens, UniProt O95238 1-335); settings: protein: recombinant; tags: N-terminal GST; dsDNA, one strand shown
# T9 sequence: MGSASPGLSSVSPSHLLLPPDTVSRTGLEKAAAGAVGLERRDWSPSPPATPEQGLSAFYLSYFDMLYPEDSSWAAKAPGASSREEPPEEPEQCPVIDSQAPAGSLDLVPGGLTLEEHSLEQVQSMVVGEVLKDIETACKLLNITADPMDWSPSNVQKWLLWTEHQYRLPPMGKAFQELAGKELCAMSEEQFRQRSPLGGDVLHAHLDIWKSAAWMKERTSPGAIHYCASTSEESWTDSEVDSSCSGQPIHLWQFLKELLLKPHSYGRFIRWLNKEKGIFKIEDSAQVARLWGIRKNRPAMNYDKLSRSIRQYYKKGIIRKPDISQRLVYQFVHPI
# Outline: as §1
# [15] = biological target: T10, ETV7 (Homo sapiens, UniProt Q9Y603 1-341); settings: protein: recombinant; tags: N-terminal GST; dsDNA, one strand shown
# T10 sequence: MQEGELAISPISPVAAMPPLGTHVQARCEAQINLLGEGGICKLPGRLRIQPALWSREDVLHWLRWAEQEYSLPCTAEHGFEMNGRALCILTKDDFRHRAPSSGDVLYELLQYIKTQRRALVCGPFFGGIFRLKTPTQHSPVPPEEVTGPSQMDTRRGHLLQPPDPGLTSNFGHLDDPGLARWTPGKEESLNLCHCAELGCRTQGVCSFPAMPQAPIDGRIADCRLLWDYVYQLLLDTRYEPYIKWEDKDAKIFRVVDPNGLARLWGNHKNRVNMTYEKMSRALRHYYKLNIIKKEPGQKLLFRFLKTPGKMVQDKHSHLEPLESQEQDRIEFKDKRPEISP
# Outline: as §1
# [16] = biological target: T11, ELF5 (Homo sapiens, UniProt Q9UKW6-2 1-255); settings: protein: recombinant; tags: N-terminal GST; dsDNA, one strand shown
# T11 sequence: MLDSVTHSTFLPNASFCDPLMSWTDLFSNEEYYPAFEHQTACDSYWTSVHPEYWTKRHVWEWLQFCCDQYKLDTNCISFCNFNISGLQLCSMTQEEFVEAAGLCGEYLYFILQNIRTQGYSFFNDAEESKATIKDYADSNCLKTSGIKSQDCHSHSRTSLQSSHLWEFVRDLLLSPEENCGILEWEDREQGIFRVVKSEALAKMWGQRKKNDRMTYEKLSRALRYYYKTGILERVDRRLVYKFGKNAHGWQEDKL
# Outline: as §1
# [17] = biological target: T12, ETV3 (Homo sapiens, UniProt P41162-2 1-143); settings: protein: recombinant; tags: N-terminal GST; dsDNA, one strand shown
# T12 sequence: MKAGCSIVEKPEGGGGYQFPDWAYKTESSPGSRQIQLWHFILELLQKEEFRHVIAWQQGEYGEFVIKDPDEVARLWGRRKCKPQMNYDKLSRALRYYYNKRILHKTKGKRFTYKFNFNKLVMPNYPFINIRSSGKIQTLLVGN
# Outline: as §1
# [18] = biological target: ETV6 (Homo sapiens, UniProt P41212 1-452); settings: protein: recombinant; tags: N-terminal GST; dsDNA, one strand shown
# Sequence of ETV6 (P41212 whole entry): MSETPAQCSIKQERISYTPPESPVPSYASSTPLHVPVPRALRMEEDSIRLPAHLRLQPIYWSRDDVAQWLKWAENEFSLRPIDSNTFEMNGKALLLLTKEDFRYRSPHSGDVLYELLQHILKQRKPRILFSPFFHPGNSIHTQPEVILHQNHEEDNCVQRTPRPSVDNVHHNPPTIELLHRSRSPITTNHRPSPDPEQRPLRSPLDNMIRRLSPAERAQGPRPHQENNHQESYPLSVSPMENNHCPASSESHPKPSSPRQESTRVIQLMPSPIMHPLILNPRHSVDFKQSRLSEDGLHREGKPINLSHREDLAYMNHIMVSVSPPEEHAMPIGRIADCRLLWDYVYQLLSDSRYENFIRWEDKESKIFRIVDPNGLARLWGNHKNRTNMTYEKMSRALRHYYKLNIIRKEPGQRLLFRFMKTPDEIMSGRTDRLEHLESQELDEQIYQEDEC
# Outline: as §1
sequence,measurement,setting,value
ACATTC,binding signal,[1],"1.21 fold enrichment (6-mer frequency, TF over GST control)"
same,binding signal,[2],"1.39 fold enrichment (6-mer frequency, TF over GST control)"
same,binding signal,[3],"2.56 fold enrichment (6-mer frequency, TF over GST control)"
same,binding signal,[4],"1.22 fold enrichment (6-mer frequency, TF over GST control)"
same,binding signal,[5],"1.32 fold enrichment (6-mer frequency, TF over GST control)"
same,binding signal,[6],"1.22 fold enrichment (6-mer frequency, TF over GST control)"
same,binding signal,[7],"1.23 fold enrichment (6-mer frequency, TF over GST control)"
same,binding signal,[8],"1.31 fold enrichment (6-mer frequency, TF over GST control)"
same,binding signal,[9],"1.4 fold enrichment (6-mer frequency, TF over GST control)"
same,binding signal,[10],"1.29 fold enrichment (6-mer frequency, TF over GST control)"
same,binding signal,[11],"1.42 fold enrichment (6-mer frequency, TF over GST control)"
same,binding signal,[12],"1.3 fold enrichment (6-mer frequency, TF over GST control)"
same,binding signal,[13],"1.3 fold enrichment (6-mer frequency, TF over GST control)"
same,binding signal,[14],"1.27 fold enrichment (6-mer frequency, TF over GST control)"
same,binding signal,[15],"1.31 fold enrichment (6-mer frequency, TF over GST control)"
same,binding signal,[16],"1.36 fold enrichment (6-mer frequency, TF over GST control)"
same,binding signal,[17],"1.31 fold enrichment (6-mer frequency, TF over GST control)"
same,binding signal,[18],"1.4 fold enrichment (6-mer frequency, TF over GST control)"
